The source made the active and inactive calls. Unless noted, the rule behind the calls is not given here.
What was measured:
[1] = test system: Wnt5a (protein binding on small-molecule microarray); assay: Wnt5a binders on small-molecule microarray, primary screen, biophysical, 635/667 nm fluorescence (AID 1142); details: 635 nm fluorescence, higher = more signal;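 note: fluorescence read at 667 nm with signal to noise per printed feature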
[2] = cell viability in Huh7 cells, primary screen, cytotoxicity control for HCV replication inhibitor project, CellTiter-Glo luminescence, basal, 48 h (AID 1143); details: Huh7 HCV replicon, higher = more signal, called active from +8 up or from −8 down;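 note: Huh7 hepatoma cells carrying a hepatitis C replication reporter with no stimulus; test concentration not given here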
[3] = P. aeruginosa biofilm formation inhibitors, primary screen, PAO1 strain, BacTiter-Glo luminescence, LB-PBS (AID 1144); details: 12 h, higher = more signal
[4] = CREB reporter modulators without forskolin, primary screen, cell-based, PC12, CRE-LacZ reporter, unstimulated (AID 1145); details: no forskolin, luminescence, 4.5 h, higher = more signal, called active from +8 up or from −8 down
[5] = CREB reporter modulators under forskolin, primary screen, cell-based, PC12, CRE-LacZ reporter, forskolin-stimulated (AID 1146); details: luminescence, 4.5 h, higher = more signal, called active from +8 up or from −8 down;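 note: PC12 cells with 6xCRE LacZ reporter stimulated by forskolin 10 µM; beta-galactosidase reporter signal reflecting CREB driven transcription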
[6] = molecular target: Streptavidin (Streptomyces avidinii) (UniProt P22629); assay: streptavidin binders on small-molecule microarray, primary screen, artefact control for SMM compound annotation, biophysical, 635/667 nm fluorescence (AID 1147); details: streptavidin binding, higher = more signal;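 note: signal reflects streptavidin binding to arrayed compounds as a control protein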
[7] = small-molecule binders of probe aInhba, primary screen, biochemical, small-molecule microarray, 635/667 nm fluorescence (AID 1148); details: higher = more signal;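 note: score merges 667nm spot fluorescence with signal-to-noise for antibody binding to printed compounds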
Torsin-1A (Homo sapiens) [8] = molecular target: Torsin-1A (Homo sapiens) (UniProt O14656); assay: torsin A binders from cell lysate, primary screen, small-molecule microarray, wild-type, 635/667 nm (AID 1149); details: COS7 hTOR1A-WT lysate, 635 nm fluorescence, higher = more signal
Torsin-1A (Homo sapiens) [9] = molecular target: Torsin-1A (Homo sapiens) (UniProt O14656); assay: small-molecule binders of mutant TOR1A in lysate, primary screen, cell lysate, small-molecule microarray, COS7 lysate, 635/667 nm fluorescence (AID 1150); details: COS7 hTOR1A mutant lysate, 635 nm fluorescence, higher = more signal;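 note: score pools 667 nm emission and signal to noise measuring lysate protein binding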
[10] = test system: Sonic hedgehog protein (Shh); assay: small-molecule binders of Shh protein, primary screen, biochemical, small-molecule microarray, 635/667 nm fluorescence (AID 1151); details: small-molecule microarray binding, 635 nm fluorescence; higher = more signal;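 note: Shh protein binding to compounds spotted on small-molecule microarray slides; score combines spot fluorescence intensity with signal-to-noise across triplicate slides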

Chain of Streptavidin (Streptomyces avidinii) (P22629 whole entry, looked up): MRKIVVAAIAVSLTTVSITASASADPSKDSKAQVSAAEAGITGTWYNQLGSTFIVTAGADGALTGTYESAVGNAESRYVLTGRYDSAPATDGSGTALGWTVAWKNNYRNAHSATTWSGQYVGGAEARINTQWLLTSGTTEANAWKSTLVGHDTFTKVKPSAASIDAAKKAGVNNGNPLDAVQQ
Chain of Torsin-1A (Homo sapiens) (O14656 whole entry, looked up): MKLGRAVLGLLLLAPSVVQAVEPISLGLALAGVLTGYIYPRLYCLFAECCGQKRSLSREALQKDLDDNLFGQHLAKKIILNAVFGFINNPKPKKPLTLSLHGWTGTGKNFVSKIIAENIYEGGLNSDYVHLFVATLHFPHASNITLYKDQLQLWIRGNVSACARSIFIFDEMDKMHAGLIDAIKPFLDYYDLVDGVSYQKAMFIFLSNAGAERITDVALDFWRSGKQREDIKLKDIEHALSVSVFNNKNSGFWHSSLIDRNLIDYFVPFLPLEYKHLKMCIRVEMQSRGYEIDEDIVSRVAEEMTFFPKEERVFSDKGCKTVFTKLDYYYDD

SMILES | composite z-score [1] | z-score [2] | z-score [3] | z-score [4] | z-score [5] | composite z-score [6] | composite z-score [7] | composite z-score (Torsin-1A (Homo sapiens) [8]) | composite z-score (Torsin-1A (Homo sapiens) [9]) | composite z-score [10]
COc1cc2c(cc1O)C=[N+](Cc1sc3ccccc3c1Cl)CC2 | -0.245 | -2.33 (inactive) | 0.206 (inactive) | -0.348 (inactive) | 0.982 (inactive) | 0.0042 | -0.0308 | 0.166 | 0.276 | 0.66
COc1ccccc1CN1C(=O)c2ccccc2[C@](Cc2ccccc2I)(C(=O)O)[C@@H]1c1ccc(CO)cc1 | 0.638 | -1.03 (inactive) | 0.776 (inactive) | 0.145 (inactive) | -0.677 (inactive) | 1.09 | 0.0753 | 0.399 | 1.54 | 1.61
CCOC(=O)C1=C[C@@H](C(C)(C)C)N(S(=O)(=O)c2ccc(C)cc2)[C@H]1c1cccc2ccccc12 | -0.219 | -4.9 (inactive) | 0.873 (inactive) | 1.14 (inactive) | 0.705 (inactive) | 0.823 | 0.0421 | -0.331 | 0.406 | -0.165
O=C(NCCN1CCOCC1)[C@@H]1c2ccccc2C(=O)N(C2Cc3ccccc3C2)[C@H]1c1ccc(CO)cc1 | -0.136 | -1.59 (inactive) | -0.264 (inactive) | 0.118 (inactive) | -1.42 (inactive) | -0.456 | -0.0509 | 1.3 | 0.966 | 0.105
NC(=O)NCC#Cc1ccc2c(c1)[C@]1(C(=O)N2)[C@H](c2ccccc2OCCO)N2[C@H](c3ccccc3)[C@H](c3ccccc3)OC(=O)[C@H]2[C@@H]1C(=O)NC[C@H](O)c1ccccc1 | -0.287 | -2.62 (inactive) | 0.129 (inactive) | 0.0384 (inactive) | -0.278 (inactive) | 0.83 | -0.101 | 0.142 | -0.487 | -0.174
COC(=O)C/C=C/C[C@]1(O)C(=O)N(C)c2ccccc21 | 0.0325 | -1.2 (inactive) | -0.716 (inactive) | 1.04 (inactive) | -1.55 (inactive) | -0.373 | -0.104 | 0.325 | 0.582 | 0.775
CCCNC(=O)[C@@]1(Sc2ccc(C)cc2)CC(=O)N(C2Cc3ccccc3C2)[C@@H]1c1ccc(CO)cc1I | 0.196 | -0.812 (inactive) | 0.594 (inactive) | -0.374 (inactive) | 1.73 (inactive) | 0.419 | 0.27 | 0.418 | 0.309 | 0.737
CC(C)C(CO)N1C(=O)[C@@H]2C3C(=O)OCCC/C=C\[C@H]3OC23C=CCN(Cn2nnc4ccccc42)C(=O)[C@@H]13 (stereo not given in full) | -0.665 | -0.252 (inactive) | 0.0208 (inactive) | -1.44 (inactive) | -0.0111 (inactive) | -1.23 | -0.128 | -1.7 | -1.07 | 0.0683
Cn1cccc1C(O)C1C=CC2C(=O)N(c3ccccc3)C(=O)C2N1Nc1ccccc1 (stereo not given) | 0.402 | 0.525 (inactive) | -0.758 (inactive) | -0.525 (inactive) | -0.0981 (inactive) | 1.77 | 0.153 | 0.478 | 0.726 | 0.379
COc1ccc([Si](C)(C)[C@@H]2[C@@H](CC(=O)N(CCO)Cc3ccccc3)O[C@]3(C(=O)N(Cc4cccc(N5CCCCC5=O)c4)c4ccccc43)[C@H]2C)cc1 | 0.585 | -4.76 (inactive) | -0.952 (inactive) | 0.716 (inactive) | 0.708 (inactive) | -0.402 | 0.187 | 0.961 | 0.706 | 2.06
NC(=O)NCC#Cc1ccc2c(c1)[C@]1(C(=O)N2)[C@H](C(=O)N2CCN(c3ncccn3)CC2)[C@H]2C(=O)O[C@H](c3ccccc3)[C@H](c3ccccc3)N2[C@@H]1c1ccc(O)cc1 | 0.364 | -0.0243 (inactive) | 0.407 (inactive) | -0.467 (inactive) | -0.43 (inactive) | 0.328 | -0.352 | 0.0312 | 0.377 | 0.905
CCCC=C(CCC)[C@@H](NP(=O)(c1ccccc1)c1ccccc1)c1ccc(-c2ccccc2)cc1 | 0.363 | -1.53 (inactive) | 0.892 (inactive) | 0.204 (inactive) | 1.24 (inactive) | 1.09 | 0.3 | 0.804 | 1.68 | -0.0804
COc1cc(NN2C(C(O)c3ccco3)C=CC3C(=O)N(C)C(=O)C32)cc(OC)c1OC (stereo not given) | 0.259 | 1.06 (inactive) | 0.184 (inactive) | 0.815 (inactive) | 1.06 (inactive) | 0.536 | 0.288 | 1.27 | 1.04 | 0.0765
C=CCC(OC(C)=O)[C@@H]1[C@@H](N(Cc2cc3ccccc3o2)C(=O)Cc2ccc(F)cc2)c2cc(OCCCO)ccc2N1C(=O)Cc1ccc2ccccc2c1 (stereo not given in full) | -0.314 | -0.327 (inactive) | -0.467 (inactive) | 2.08 (inactive) | 0.926 (inactive) | 0.655 | -0.0963 | -1.16 | -0.337 | 0.0162
